Measured values reported in PubChem BioAssay (EPA / NIEHS).
Activity calls are given as the source filed them. How the source made its calls: active means hit-call score of the fitted dose curve at least 0.9, where 1 is the maximum; inactive means score below 0.9.

Test: CCTE_Padilla_ZF_Score.Blood_pooling: CCTE's 144 Hour Post-fertilization zebrafish Assay Score for Blood Pooling, Padilla Lab (AID 2284415)
Experimental: CCTE_Padilla_ZF_Phenotype_Score is a whole embryo, multiplexed assay using zebrafish ova exposed for 144 hours post fertilization on a 96-well plate.CCTE_Padilla_ZF_Score.Blood_pooling is one of one assay component(s) measured or calculated from the CCTE_Padilla_ZF_Phenotype_Score assay. It is designed to make measurements of zebrafish development as detected with brightfield microscopy of developing zebrafish embryos.Data from the assay component CCTE_Padilla_ZF_Score.Blood_pooling was analyzed into 1 assay endpoints. This assay endpoint, CCTE_Padilla_ZF_Score.Blood_pooling, was analyzed in the positive analysis fitting direction relative to DMSO as the negative control and baseline of activity. Using a type of viability reporter, gain-of-signal activity can be used to understand changes in developmentals as they relate to the whole embryo. To generalize the intended target to other relatable targets, this assay endpoint is annotated to the zebrafish development intended target family, where the subfamily is swim bladder morphogenesis.
Zebrafish husbandry: Wild type adult zebrafish (Danio rerio; undefined outbred stock obtained from Aquatic Research Organisms, Hampton, NH, 03842) were housed in an AAALAC-approved animal facility at 28C with a 14:10 h light: dark cycle (lights on at 08:30 h). Adult fish (2-3 females per male; density = 15-20 adults per tank) were kept in one of several 9-liter (L) flow-through colony tanks (Aquaneering Inc., San Diego, CA). All adults in a colony tank were placed in a 2 L (static) breeding tank (Aquatic Habitats, Apopka, FL) one hour prior to light onset. Typically, adults from two to three colony tanks were mated on the same day. Two hours after light onset the adults were returned to the colony tank. All embryos were gathered from each breeder tank, pooled, and placed in a 28C water bath for 2 h, followed by two washes with 0.06% bleach (v/v) in 10% Hanks' Balanced Salt Solution (13.7 mM NaCl 0.54 mM KCl, 25 uM Na2HPO4, 130 uM CaCl2 100 um MgSO4 and 420 um NaHCO3,), hereafter referred to as Hanks' solution, for 5 min in order to remove any residual bacteria or fungi. Immediately following washing, the embryos were examined, and healthy embryos were separated from dead or unfertilized eggs and moved into fresh Hanks'. Chemical exposures: Zebrafish embryos were exposed in 96-well plates. Between 6- and 8-hours post fertilization (hpf), healthy embryos (with chorions) were transferred, one embryo per well, into 96 well (0.5 mL) microtiter plates (Cell Culture-Treated, Flat-Bottom Microplate 96 well [Corning Costar, Kennebunk, ME; Cat 09-761-145]) filled with 200 uL of Hanks' solution. A random number generator was used to assign the order in which the rows of embryos were plated in 96 well plates each week. After plating, the embryos were dosed with 0.8 uL of the chemical dosing solution then immediately sealed with AlumaSeal II (Excel Scientific Inc, Victorville, CA) to prevent volatilization of the chemicals, and then placed in a leakproof secondary container. These containers were placed in an incubator maintained on a 14:10 h light: dark cycle at 26C for rearing. On 5 dpf, live larvae were gently moved out of the plate with test chemicals and into a new 96 well mesh plate (Millipore Corp., Bedford, MA) with just the Hanks' solution. Once within the mesh well plate, the animals were rinsed with 400 uL of fresh Hanks' three times, and then the plates were covered with a non-adhesive material (Microseal A, BioRad, Hercules, CA), plate lid added, and then plate sides wrapped in Parafilm (PM992, Bermis Company, Neenah, WI), and returned to the incubator. […]

SMILES	outcome
O=CC(F)(F)C(F)(F)C(F)(F)F	inactive
O=C(F)C(F)(F)C(F)(F)C(F)(F)C(=O)F	inactive
O=C(O)CCC(F)(F)C(F)(F)C(F)(F)C(F)(F)C(F)(F)F	inactive
O=P(O)(O)CCC(F)(F)C(F)(F)C(F)(F)C(F)(F)C(F)(F)C(F)(F)F	inactive
FC1(F)C=CC(F)(F)C1(F)F	inactive
O=P(O)(O)CCC(F)(F)C(F)(F)C(F)(F)C(F)(F)C(F)(F)C(F)(F)C(F)(F)C(F)(F)F	inactive
FCOC(C(F)(F)F)C(F)(F)F	inactive
FC(F)(F)C1(F)C(F)(F)C(F)(F)C(F)(F)C1(F)F	inactive
O=CC(F)(F)C(F)(F)C(F)(F)C(F)F	inactive
COC(=O)C(F)(F)C(F)(F)C(F)(F)C(F)(F)C(F)(F)F	inactive
FC(F)(F)C1(F)C(F)(F)C(F)(F)C(F)(F)C(F)(C(F)(F)F)C1(F)F (centres undefined)	inactive
O=C(OC(=O)C(F)(F)C(F)(F)F)C(F)(F)C(F)(F)F	inactive
O=C(CC(=O)C(F)(F)C(F)(F)C(F)(F)F)c1cccs1	inactive
OCC(F)(F)C(F)(F)C(F)(F)C(F)(F)C(F)(F)C(F)(F)C(F)(F)C(F)(F)C(F)(F)C(F)(F)C(F)(F)F	inactive
FC(F)=C(F)C(F)(F)C(F)(F)C(F)(F)C(F)F	inactive
O=C(O)CCC(F)(F)C(F)(F)C(F)(F)C(F)(F)C(F)(F)C(F)(F)F	inactive
CN(CCO)S(=O)(=O)C(F)(F)C(F)(F)C(F)(F)C(F)(F)C(F)(F)C(F)(F)C(F)(F)C(F)(F)F	inactive
NC(C(F)(F)F)C(F)(F)F	inactive
O=C(O)C(F)(F)OC(F)(F)C(F)(F)OC(F)(F)C(F)(F)OC(F)(F)C(F)(F)C(F)(F)C(F)(F)F	inactive
C=CC(F)(F)C(F)(F)C(F)(F)C(F)(F)F	inactive
C=CC(=O)OCCC(F)(F)C(F)(F)C(F)(F)C(F)(F)C(F)(F)C(F)(F)C(F)(F)C(F)(F)F	inactive
O=C1OC(=O)C(F)(F)C1(F)F	inactive
FC(OC(F)(F)C(F)(F)C(F)(F)F)C(F)(F)F (centres undefined)	inactive
FC(F)(F)N1C(F)(F)C(F)(F)OC(F)(F)C1(F)F	inactive
